The list is not random: actives were taken first. Their share in the collection is about 7.1%.
ATXN viability: viability counter-screen for ATXN expression inhibitors; S2 cells (HEK-293 line with an ATXN2-luciferase reporter) viability, CellTiter-Fluor protease fluorescence, 24 h; Potency, µM (titrated, usually from 56.7 µM), hits mostly cytotoxic; actives 0.49% (n = 400,000); AID 651635; further: potency means the concentration at half of the fitted maximal effect; nearly all actives have a fitted effect of over 40% in size
PINK1 expr mod: PINK1 expression modulation; PINK1 immunofluorescence, high-content cytometry, 24 h; Potency, µM (top dose mostly 76.6 µM), for the others: at the highest dose activation (PINK1 increase), hits mostly activators; actives 0.2% (n = 410,000); active means well fitted activation curve with a large enough effect; inconclusive means small, poorly fitted or top-dose-only effect; cell line not stated here; further: potency means the concentration at half of the fitted maximal effect; % of control where 0% means no effect; nearly all actives have a fitted effect of over 65% in size
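Stable cell line, 250 cells/well, 12 h attachment; compounds pinned at 5 concentrations, 24 h; CCCP control. Fixed with nuclear dye, primary antibodies 12 h at 10 degrees C, secondary plus cell stain; laser-scanning cytometer read.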
MCF10A rerep: induces DNA re-replication in MCF 10a normal breast cells. AID 624296. actives 2.9% (n = 350,000). Potency, µM (doses to about 46.1 µM), for inactives: at the top dose activity, positive = re-replication, hits mostly activators. MCF 10A DNA re-replication, Hoechst nuclear intensity, 48 h; further: potency means the concentration at half of the fitted maximal effect; % of control where 0% means no effect; nearly all actives have a fitted effect of over 50% in size
IL-1B inflam inh: inhibitors of inflammasome signaling (IL-1 beta secretion). THP-1 LPS/ATP IL-1B secretion, AlphaLISA, 16 h; hits give low values. activity change, % at 57.5 µM. actives 4.7% (n = 360,000). AID 743279; in the data active means activity change below about -50%; inconclusive means mostly about -30% to -49%; further: on the % scale 0 is the no-effect control and ±100 the full control effect
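Secreted IL-1B measured by AlphaLISA bead assay after 16 h compound exposure of THP-1 cells; compounds (final up to 57.5 uM) added 1 h before LPS (250 ng/mL) and ATP (1.25 mM) stimulation; lower signal means less secretion.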
SW480 rereplic: DNA re-replication induction in SW480 cells; SW480 DNA re-replication, Hoechst DNA content imaging, 48 h; Potency, µM (highest dose often 46.1 µM), inactives show at the highest dose re-replication activation, most hits filed as activators; actives 1.8% (n = 340,000); AID 624297; further: potency means the concentration at half of the fitted maximal effect; % of control where 0% means no effect; nearly all actives have a fitted effect of over 55% in size
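Treated cells incubate 48 hr (37 C, 5% CO2), are stained 40 min with Hoechst, and nuclear fluorescence is enumerated; a rise in nuclei with high DNA signal marks re-replication.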
ATXN2 expr inh: reduces ATXN2 reporter expression in HEK-293 cells. HEK-293 ATXN2-luciferase reporter, luminescence, 24 h. Potency, µM (series often up to 57 µM), for inactives: at the highest dose activity change, negative = inhibition, usual class: inhibitors. actives 0.72% (n = 360,000); further: potency means the concentration at half of the fitted maximal effect; on the % scale 0 is the no-effect control and ±100 the full control effect; nearly all actives have a fitted effect of over 55% in size
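ATXN2-luciferase reporter cells (luciferase flanked by upstream and downstream ATXN2 gene portions) were treated 24 h at 37 °C with compounds at up to 57 uM. SteadyGlo luminescence gave expression; GF-AFC fluorescence gave viability.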
* = called active by the depositor; i = inactive; ? = inconclusive; / = not tested or not shown; [ ] = remark or other dose. Unless noted, the call rests on the fitted dose curve; in most records, active means well fitted curve in the direction sought with a large enough effect; inconclusive means small, poorly fitted or top-dose-only effect, or another doubt; inactive means no such curve, though single readings can be large; an effect the other way counts as inactive or inconclusive.

SMILES	ATXN viability	PINK1 expr mod	MCF10A rerep	IL-1B inflam inh	SW480 rereplic	ATXN2 expr inh
Cc1nnc(SCC(=O)c2c(N)n(C)c(=O)n(C)c2=O)n1Cc1ccccc1	i	/	10%	-54*	-2%	-3%
NS(=O)(=O)c1ccc(S(=O)(=O)N2CCN(c3nc(-c4cccs4)nc4ccccc34)CC2)cc1	/	0%	/	/	/	/
Cc1cccc(/C=C\c2nc3ccccc3c(=O)[nH]2)c1	i	2%	5.8µM*	-4	21µM*	3%
O=C(NCCCc1ccccc1)c1cccc(Br)c1	i	2%	-1%	?	-8%	/
O=C1C(=Cc2ccccn2)CCc2ccccc21	?	-1%	/	-108*	/	/
Cc1nc(Oc2ccccc2)c2ccccc2n1	?	4%	3%	?	-1%	38%
CCCCCn1c(=O)[nH]c2cc(C(=O)N3CCN(c4cccc(Cl)c4)CC3)ccc2c1=O	i	0%	/	/	/	6%
COc1ccc(-c2csc(NC(=S)NC(=O)/C=C/c3ccco3)n2)cc1Br	i	-2%	?	/	?	?
O=C(CSc1nc2[nH]c(=O)cc(O)c2s1)Nc1nncs1	i	-1%	-4%	-9	9%	-3%
CC1CCN(c2nc3ccccn3c(=O)c2C=O)CC1	i	0%	1%	34	-23%	0%
O=C(Nc1cccc2c1CCCC2)c1cc([N+](=O)[O-])ccc1Cl	i	-2%	?	?	-3%[9.22 µM]	25µM*
CC1(C)N=C(SCC(=O)Nc2ccccc2)C(c2ccc(Cl)cc2)=N1	?	2%	?	-93*	-3%	?
C[C@@H]1CCC2[C@@H](C)[C@@H](O)O[C@@H]3O[C@@]4(C)CC[C@@H]1[C@@]23OO4 (some centres undefined)	/	-2%	26%	/	?	/
CCCSC(=S)c1c(C)[nH]n(-c2ccccc2)c1=O	/	?	17%	-10	?	25µM*
Cc1ccc(-c2nnc(N3CCN(c4ccccn4)CC3)c3ccccc23)cc1	?	-3%	?	-89*	18%	?
N#C/C(=C\c1c(N2CCOCC2)nc2ccccn2c1=O)C(=O)NC1CCS(=O)(=O)C1 (centres undefined)	/	-1%	5.8µM*	-17	?	30%
COC(=O)[C@@]1(Cc2ccc(F)cc2)[C@H]2c3cc(C(=O)N4CCCC4)n(CCc4ccc(OC)c(Br)c4)c3C[C@H]2CN1C(=O)c1ccccc1	?	-1%	/	-67*	/	-26%
O=C(c1ccnc(-n2cnnn2)c1)N1CCOc2ccc(C(O)CCc3ccccc3)cc2C1 (centres undefined)	?	1%	/	/	/	/
CCOc1ccc(NC(=O)C2CCN(S(=O)(=O)c3cccs3)CC2)cc1	i	1%	8%	-58*	-8%	0%
COc1ccc(-n2nnnc2S(=O)(=O)Cc2ccc(C(=O)O)cc2)cc1	?	6%[38.3 µM]	16µM*	-87*	7.3µM*	?
COc1ccc2c(c1)OC[C@H]1[C@H]2N2C(=O)c3ccccc3NC(=O)[C@@]2(C)[C@H]1c1ccccc1	?	9%	83%	-78*	?	-25%
CC(=O)Oc1cccc(O)c1	i	/	4%	/	-1%	13%
O/N=C(/CBr)c1ccc2ccccc2c1	/	0%	/	/	/	/
COc1cccc2sc(Nc3nc(-c4ccncc4)cs3)nc12	i	7%	21µM*	40	?	2%
COc1ccc2oc(C(=O)OCc3c(C)noc3C)c(C)c2c1	i	0%	7%	-107*	3%	-15%[11.3 µM]
Cc1cccc(OCC(O)CN2CCNCC2)c1 (centres undefined)	i	2%	4%	36	-4%	-2%
CCOC(=O)Cn1nc(NC(=O)COc2ccc(F)cc2)cc1C	i	1%	0%	-11	-3%	0%
